# Experimental data published in the supplement of paper PMC8728848.
# Many of the other results were omitted from the sample, so the strongest signals are more common in it than they were.
# B1: Tamarinin (protein)
# chain: CDDSARAGNIVVYWGQGGSDNSEGSLKEACKSGHYNMIVLQQLIVYDDGRDPDLNLGAHCSDCTKLEEQIKYCQNKDIKILLQIGQVVPTQEDVKDVTKNLSEYLLKNFFSGKSGPLGEVYLNGIDIASVPEGNNLKFDELVEALNDSSTERRIYLSASPLCVYPDYYLNKAIQTEKLDFLFVQFFYQNPCIYTEGNPENLFEAMKTWTKNVPESMIFMALPATPNLDGYIPPRVLNKEILPAVSEASNFAGVMIFDRYFDRFRKYSSKIK
# Experiments:
# Test in all cases: glycan array binding signal (z-score within array); higher = stronger binding
# Settings in all cases: glycan notation: IUPAC condensed, linker removed
# [1] = biological target: Fuc(a1-2)Gal(b1-3)GlcNAc(b1-2)Man(a1-3)[Fuc(a1-2)Gal(b1-3)GlcNAc(b1-2)Man(a1-6)]Man(b1-4)GlcNAc(b1-4)GlcNAc
# Method in brief: (§1)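 The Consortium for Functional Glycomics database supplied 3228 glycan arrays, of which those lacking an available protein sequence were dropped. The binding signal, a within-array Z-score, was averaged across arrays of the same protein sequence and across linkers. Negative scores can be read as non-binding.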
# Fuc(a1-2)Gal(b1-4)Glc6S = biological target: Fuc(a1-2)Gal(b1-4)Glc6S
# Method in brief: as §1
# [2] = biological target: Fuc(a1-2)Gal(b1-4)GlcNAc(b1-3)Gal(b1-4)GlcNAc
# Method in brief: as §1
# [3] = biological target: Fuc(a1-2)Gal(b1-4)GlcNAc(b1-3)GalNAc
# Method in brief: as §1
# [4] = biological target: Fuc(a1-2)Gal(b1-4)GlcNAc(b1-3)[Fuc(a1-2)Gal(b1-4)GlcNAc(b1-6)]GalNAc
# Method in brief: as §1
# [5] = biological target: Fuc(a1-2)Gal(b1-4)GlcNAc(b1-3)[Fuc(a1-3)[Gal(b1-4)]GlcNAc(b1-6)]Gal(b1-4)Glc
# Method in brief: as §1
# [6] = biological target: Fuc(a1-2)Gal6S(b1-3)GlcNAc6S
# Method in brief: as §1
# Fuc(a1-2)Gal6S(b1-4)Glc = biological target: Fuc(a1-2)Gal6S(b1-4)Glc
# Method in brief: as §1
# Fuc(a1-2)[Gal(a1-3)]Gal = biological target: Fuc(a1-2)[Gal(a1-3)]Gal
# Method in brief: as §1
# [7] = biological target: Fuc(a1-2)[GalNAc(a1-3)]Gal
# Method in brief: as §1
# [8] = biological target: Fuc(a1-2)[GalNAc(a1-3)]Gal(b1-3)GalNAc(a1-3)[Fuc(a1-2)]Gal(b1-4)GlcNAc
# Method in brief: as §1
# [9] = biological target: Fuc(a1-3)[Gal(b1-4)]GlcNAc(b1-3)Gal(b1-3)[Fuc(a1-4)]GlcNAc
# Method in brief: as §1
# [10] = biological target: Fuc(a1-3)[Gal(b1-4)]GlcNAc(b1-3)Gal(b1-4)[Fuc(a1-3)]GlcNAc
# Method in brief: as §1
# [11] = biological target: Fuc(a1-3)[Gal(b1-4)]GlcNAc(b1-6)GalNAc
# Method in brief: as §1
# [12] = biological target: Fuc(a1-3)[GalNAc(b1-4)]GlcNAc
# Method in brief: as §1
# Gal(a1-2)Gal = biological target: Gal(a1-2)Gal
# Method in brief: as §1
# Gal(a1-3)Gal(b1-3)GlcNAc = biological target: Gal(a1-3)Gal(b1-3)GlcNAc
# Method in brief: as §1
# Gal(b1-3)Gal(b1-4)GlcNAc = biological target: Gal(b1-3)Gal(b1-4)GlcNAc
# Method in brief: as §1
# [13] = biological target: Gal(b1-3)GlcNAc(b1-3)Gal(b1-3)GlcNAc
# Method in brief: as §1
# [14] = biological target: Gal(b1-3)GlcNAc(b1-3)Gal(b1-4)GlcNAc(b1-3)Gal(b1-4)GlcNAc(b1-2)[Gal(b1-3)GlcNAc(b1-3)Gal(b1-4)GlcNAc(b1-3)Gal(b1-4)GlcNAc(b1-6)]Man(a1-6)[Gal(b1-3)GlcNAc(b1-3)Gal(b1-4)GlcNAc(b1-3)Gal(b1-4)GlcNAc(b1-2)Man(a1-3)]Man(b1-4)GlcNAc(b1-4)[Fuc(a1-6)]GlcNAc
# Method in brief: as §1
# [15] = biological target: Gal(b1-3)[Fuc(a1-4)]GlcNAc(b1-2)Man
# Method in brief: as §1
# [16] = biological target: Gal(b1-3)[Fuc(a1-4)]GlcNAc(b1-2)Man(a1-3)[Gal(b1-3)[Fuc(a1-4)]GlcNAc(b1-2)Man(a1-6)]Man(b1-4)GlcNAc(b1-4)[Fuc(a1-6)]GlcNAc
# Method in brief: as §1
# [17] = biological target: Gal(b1-3)[Fuc(a1-4)]GlcNAc(b1-6)GalNAc
# Method in brief: as §1
# [18] = biological target: Gal(b1-3)[Neu5Ac(a2-6)]GlcNAc(b1-4)Gal(b1-4)Glc
# Method in brief: as §1
# [19] = biological target: Gal(b1-3)[Neu5Ac(b2-6)]GalNAc
# Method in brief: as §1
# [20] = biological target: Gal(b1-4)GlcNAc(b1-3)Gal(b1-4)Glc
# Method in brief: as §1
# [21] = biological target: Gal(b1-4)GlcNAc(b1-3)Gal(b1-4)GlcNAc(b1-3)Gal(b1-4)GlcNAc(b1-3)Gal(b1-4)GlcNAc(b1-3)Gal(b1-4)GlcNAc(b1-2)Man(a1-3)[Gal(b1-4)GlcNAc(b1-3)Gal(b1-4)GlcNAc(b1-3)Gal(b1-4)GlcNAc(b1-3)Gal(b1-4)GlcNAc(b1-3)Gal(b1-4)GlcNAc(b1-2)Man(a1-6)]Man(b1-4)GlcNAc(b1-4)GlcNAc
# Method in brief: as §1
# [22] = biological target: Gal3S(b1-4)[Fuc(a1-3)]Glc6S
# Method in brief: as §1
# Gal6S(b1-4)GlcNAc6S = biological target: Gal6S(b1-4)GlcNAc6S
# Method in brief: as §1
# GalNAc3S(b1-4)GlcNAc = biological target: GalNAc3S(b1-4)GlcNAc
# Method in brief: as §1
# GalNAc6S(b1-4)GlcNAc = biological target: GalNAc6S(b1-4)GlcNAc
# Method in brief: as §1
# [23] = biological target: Glc(a1-4)Glc(a1-4)Glc(a1-4)Glc
# Method in brief: as §1
# Glc(a1-6)Glc(a1-6)Glc = biological target: Glc(a1-6)Glc(a1-6)Glc
# Method in brief: as §1
# [24] = biological target: Glc(a1-6)Glc(a1-6)Glc(a1-6)Glc
# Method in brief: as §1
# GlcA(b1-6)Gal = biological target: GlcA(b1-6)Gal
# Method in brief: as §1
# [25] = biological target: GlcNAc(b1-3)Gal(b1-4)GlcNAc(b1-3)Gal(b1-4)GlcNAc(b1-3)Gal(b1-4)GlcNAc(b1-3)Gal(b1-4)GlcNAc(b1-2)Man(a1-3)[GlcNAc(b1-3)Gal(b1-4)GlcNAc(b1-3)Gal(b1-4)GlcNAc(b1-3)Gal(b1-4)GlcNAc(b1-3)Gal(b1-4)GlcNAc(b1-2)Man(a1-6)]Man(b1-4)GlcNAc(b1-4)[Fuc(a1-6)]GlcNAc
# Method in brief: as §1
# [26] = biological target: GlcNAc(b1-3)Gal(b1-4)GlcNAc(b1-3)[GlcNAc(b1-3)Gal(b1-4)GlcNAc(b1-3)]GalNAc
# Method in brief: as §1
# GlcNAc(b1-3)Man = biological target: GlcNAc(b1-3)Man
# Method in brief: as §1
# [27] = biological target: Man(a1-2)Man(a1-2)Man(a1-6)[Man(a1-3)]Man
# Method in brief: as §1
# [28] = biological target: Man(a1-2)Man(a1-6)[Man(a1-3)]Man(a1-6)[Man(a1-2)Man(a1-2)Man(a1-3)]Man
# Method in brief: as §1
# Man(a1-3)[Man(a1-6)]Man = biological target: Man(a1-3)[Man(a1-6)]Man
# Method in brief: as §1
# [29] = biological target: Man(a1-3)[Man(a1-6)]Man(a1-6)[Man(a1-2)Man(a1-3)]Man(b1-4)GlcNAc(b1-4)GlcNAc
# Method in brief: as §1
# [30] = biological target: Neu5Ac(a2-3)Gal(b1-3)[Fuc(a1-4)]GlcNAc(b1-3)Gal(b1-4)[Fuc(a1-3)]GlcNAc
# Method in brief: as §1
# [31] = biological target: Neu5Ac(a2-3)Gal(b1-4)GlcNAc
# Method in brief: as §1
# [32] = biological target: Neu5Ac(a2-3)Gal(b1-4)GlcNAc(b1-3)Gal(b1-4)GlcNAc(b1-3)Gal(b1-4)GlcNAc
# Method in brief: as §1
# [33] = biological target: Neu5Ac(a2-3)Gal6S(b1-4)[Fuc(a1-3)]GlcNAc
# Method in brief: as §1
# [34] = biological target: Neu5Ac(a2-6)Gal(b1-3)GlcNAc(b1-3)[Gal(b1-4)GlcNAc(b1-6)]Gal(b1-4)Glc
# Method in brief: as §1
# [35] = biological target: Neu5Ac(a2-6)Gal(b1-4)GlcNAc
# Method in brief: as §1
# [36] = biological target: Neu5Ac(a2-6)Gal(b1-4)GlcNAc(b1-2)Man(a1-3)[Neu5Ac(a2-6)Gal(b1-4)GlcNAc(b1-2)Man(a1-6)]Man(b1-4)GlcNAc(b1-4)[Fuc(a1-6)]GlcNAc
# Method in brief: as §1
# [37] = biological target: Neu5Ac(a2-6)Gal(b1-4)GlcNAc(b1-3)GalNAc
# Method in brief: as §1
# [38] = biological target: Neu5Ac(a2-6)Gal(b1-4)GlcNAc(b1-6)[Gal(b1-3)GlcNAc(b1-3)]Gal(b1-4)Glc
# Method in brief: as §1
# [39] = biological target: Neu5Ac(a2-8)Neu5Ac(a2-3)Gal(b1-4)Glc
# Method in brief: as §1
# [40] = biological target: Neu5Gc(a2-3)Gal(b1-4)GlcNAc(b1-3)Gal(b1-4)GlcNAc(b1-2)Man(a1-3)[Neu5Gc(a2-3)Gal(b1-4)GlcNAc(b1-3)Gal(b1-4)GlcNAc(b1-2)Man(a1-6)]Man(b1-4)GlcNAc(b1-4)GlcNAc
# Method in brief: as §1
# [41] = biological target: Neu5Gc(a2-8)Neu5Gc(a2-6)Gal(b1-4)GlcNAc
# Method in brief: as §1
binder,measurement,setting,value
B1,glycan array binding signal (z-score),[1],0.79
same,glycan array binding signal (z-score),Fuc(a1-2)Gal(b1-4)Glc6S,-0.241
same,glycan array binding signal (z-score),[2],-0.361
same,glycan array binding signal (z-score),[3],0.146
same,glycan array binding signal (z-score),[4],4.01
same,glycan array binding signal (z-score),[5],-0.458
same,glycan array binding signal (z-score),[6],4.89
same,glycan array binding signal (z-score),Fuc(a1-2)Gal6S(b1-4)Glc,-0.164
same,glycan array binding signal (z-score),Fuc(a1-2)[Gal(a1-3)]Gal,-0.275
same,glycan array binding signal (z-score),[7],-0.388
same,glycan array binding signal (z-score),[8],-0.292
same,glycan array binding signal (z-score),[9],-0.377
same,glycan array binding signal (z-score),[10],0.223
same,glycan array binding signal (z-score),[11],-0.129
same,glycan array binding signal (z-score),[12],-0.154
same,glycan array binding signal (z-score),Gal(a1-2)Gal,-0.001
same,glycan array binding signal (z-score),Gal(a1-3)Gal(b1-3)GlcNAc,-0.375
same,glycan array binding signal (z-score),Gal(b1-3)Gal(b1-4)GlcNAc,11.2
same,glycan array binding signal (z-score),[13],-0.135
same,glycan array binding signal (z-score),[14],4.61
same,glycan array binding signal (z-score),[15],1.45
same,glycan array binding signal (z-score),[16],3.52
same,glycan array binding signal (z-score),[17],-0.371
same,glycan array binding signal (z-score),[18],2.92
same,glycan array binding signal (z-score),[19],-0.455
same,glycan array binding signal (z-score),[20],0.79
same,glycan array binding signal (z-score),[21],-0.24
same,glycan array binding signal (z-score),[22],-0.238
same,glycan array binding signal (z-score),Gal6S(b1-4)GlcNAc6S,-0.214
same,glycan array binding signal (z-score),GalNAc3S(b1-4)GlcNAc,2.59
same,glycan array binding signal (z-score),GalNAc6S(b1-4)GlcNAc,2.4
same,glycan array binding signal (z-score),[23],-0.232
same,glycan array binding signal (z-score),Glc(a1-6)Glc(a1-6)Glc,-0.034
same,glycan array binding signal (z-score),[24],0.415
same,glycan array binding signal (z-score),GlcA(b1-6)Gal,0.165
same,glycan array binding signal (z-score),[25],-0.061
same,glycan array binding signal (z-score),[26],-0.332
same,glycan array binding signal (z-score),GlcNAc(b1-3)Man,0.095
same,glycan array binding signal (z-score),[27],14.1
same,glycan array binding signal (z-score),[28],-0.298
same,glycan array binding signal (z-score),Man(a1-3)[Man(a1-6)]Man,0.04
same,glycan array binding signal (z-score),[29],-0.295
same,glycan array binding signal (z-score),[30],3.05
same,glycan array binding signal (z-score),[31],-0.352
same,glycan array binding signal (z-score),[32],-0.251
same,glycan array binding signal (z-score),[33],-0.371
same,glycan array binding signal (z-score),[34],-0.386
same,glycan array binding signal (z-score),[35],-0.341
same,glycan array binding signal (z-score),[36],-0.131
same,glycan array binding signal (z-score),[37],5.41
same,glycan array binding signal (z-score),[38],-0.361
same,glycan array binding signal (z-score),[39],-0.395
same,glycan array binding signal (z-score),[40],-0.36
same,glycan array binding signal (z-score),[41],-0.477
